# Measurements published in PubChem BioAssay (EPA / NIEHS).
# Where “and” joins values, the source holds several entries; their conditions need not be identical. Identical values can stand only once. Records with an inconclusive call do not appear. Calls of active or inactive are those of the source. How the source made its calls, unless noted: active means hit-call score of the fitted dose curve at least 0.9, where 1 is the maximum; inactive means score below 0.9.
# Columns and labels:
# [1] = TAMU_PeakParms_SingleDonor1434_Asystole: Texas A&M University (TAMU) 1.5-hr Human Induced Pluripotent Stem Cell (iPSC)-derived Cardiomyocytes Calcium (Ca+2) Flux Assay for Cardiotoxicity: Asystole (quiescence of beating) (AID 2284328; active means hit-call score of the fitted dose curve at least 0.9, where 1 is the maximum)
# Procedure, shortened: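 Donor 1434 iPSC-cardiomyocytes exposed 90 min at 37C, 5% CO2, to 0.2, 1, 10 and 100 uM in 0.5% DMSO. Ca2+ dye fluorescence gave average peak frequency; POD is EC95, a 95% beat-rate drop versus controls.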
# [2] = tested on: Brachyury (BRA) Protein Expression, Deisenroth Lab, TBXT (gene 6862); assay: CCTE_Deisenroth_DEVTOX-GLR_legacy_Bra: (Legacy) CCTE's DevTox GLR-Endo Assay Evaluation of Brachyury (BRA) Protein Expression, Deisenroth Lab (AID 2284329)
# Procedure, shortened: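 RUES2-GLR human pluripotent cells are differentiated for 48 h and receive two chemical exposures 24 h apart, at 10 concentrations from 1 nM to 200 uM. Cells are fixed, nuclei stained and imaged. Bra+ cells are those with mean Bra intensity over 5x BMAD above the pluripotent control median, expressed as a percentage of cell count, after subtracting the 0.2% DMSO control median.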
# [3] = CCTE_Deisenroth_DEVTOX-GLR_legacy_CellCount: (Legacy) Viability Assessment in CCTE's DevTox GLR-Endo Assay, Deisenroth Lab (AID 2284331); conditions: actives raise or lower the signal
# Procedure, shortened: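 RUES2-GLR human pluripotent cells were seeded 24 h, then differentiated 48 h with two compound doses at 24 h intervals (10-point, 1 nM - 200 uM). Fixed nuclei were imaged and counted; bidirectional fitting versus 0.2% DMSO.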
# [4] = CCTE_Deisenroth_5AR_NBTE_donor: CCTE's 5alpha-reductase NanoBRET Target Engagement Assay […], Deisenroth Lab (AID 2284319); conditions: actives raise or lower the signal
# Procedure, shortened: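 HEK293T cells were reverse transfected with an SRD5A2-NanoLuc vector for 20 h, exposed to test chemical (8 points, 10 nM - 29.9 uM) for 3 h, then testosterone tracer for 2 h more. Donor luminescence (460 nm) was read; bidirectional fit versus DMSO.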
# [5] = CCTE_Deisenroth_5AR_NBTE_acceptor: CCTE's 5alpha-reductase NanoBRET Target Engagement Assay - Autofluorescence Screen, Deisenroth Lab (AID 2284321); conditions: actives raise or lower the signal;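 further: compound fluorescence in the acceptor channel under 460 nm excitation flags autofluorescence artifacts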
# Procedure, shortened: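 HEK293T cell-based NanoBRET assay read 5 h after dosing; this acceptor channel serves as an autofluorescence artifact screen. Chemicals at nominal 100 uM were scanned in three independent runs (n=3), excitation 460 nm. Fitting was bidirectional versus DMSO baseline.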
# SRD5A2 (gene 6716) = assay: CCTE_Deisenroth_5AR_NBTE_ratio: CCTE's 5alpha-reductase NanoBRET Target Engagement Assay - Ratio, Deisenroth Lab (AID 2284322); conditions: actives raise or lower the signal
# Procedure, shortened: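 HEK293T transiently expressing SRD5A2-NanoLuc; cells exposed to chemical (8-point, 10 nM - 29.9 uM) for 5 h total, testosterone tracer added for final 2 h. NanoBRET acceptor/donor ratio (650/460 nm), bidirectional fit vs DMSO.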
# IYD (gene 389434) = assay: CCTE_GLTED_hIYD: CCTE's human Iodotyrosine Deiodinase (xIYD) Inhibition Assay, Great Lakes Toxicology and Ecology Division (GLTED) Lab (AID 2284317; active means hit-call score of the fitted dose curve at least 0.9, where 1 is the maximum;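 further: cell-free human IYD enzyme made in baculovirus insect cells; iodide freed from monoiodotyrosine measured by cerium arsenite color change at 420 nm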)
# Procedure, shortened: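 Absorbance change at 420 nm from the iodide-catalysed cerium-arsenic reaction reports free iodide released by human IYD from monoiodotyrosine. Enzyme, substrate and chemical are incubated 3 h; loss of signal is fitted relative to DMSO baseline.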
# [6] = CCTE_Mundy_HCI_iCellGluta_NOG_NeuriteLength: CCTE's Neurite Outgrowth Assay in iCellGluta cells for Neurite Length, Mundy Lab (AID 2284318; active means hit-call score of the fitted dose curve at least 0.9, where 1 is the maximum)
# Procedure, shortened: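 Automated high-content imaging of betaIII-tubulin (Alexa Fluor-488) and Hoechst-stained cells gave neurite length, normalized to the DMSO baseline.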
# [7] = VALA_TUBHUV_Antagonist_CellCount: Viability Assessment in the VALA Sciences human Umbilical Vein Endothelial Tubule Formation (TUBHUV) Antagonism Assay (AID 2284310; active means hit-call score of the fitted dose curve at least 0.9, where 1 is the maximum)
# Procedure, shortened: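 HUVEC co-cultured with HDF (1:3) 3 days in 10 ng/ml VEGF, then 3 days with compounds in VEGF medium. Fixed, nuclear stain and CD31 immunofluorescence, imaged; cell counts fitted versus 0.1% DMSO, loss of signal read as lower viability.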
# [8] = VALA_TUBIPS_Agonist_TubuleLength: VALA Sciences human iPS-derived Endothelial Tubule Formation (TUBIPS) Agonism Assay (AID 2284311; active means hit-call score of the fitted dose curve at least 0.9, where 1 is the maximum)
# Procedure, shortened: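 Human iPS-derived endothelial cells were exposed to compound for 72 h. Tubule formation was imaged by high-content fluorescence and scored as gain of signal relative to DMSO vehicle (agonist mode).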
# [9] = VALA_TUBIPS_Antagonist_TubuleLength: VALA Sciences human iPS-derived Endothelial Tubule Formation (TUBIPS) Antagonist Assay (AID 2284313; active means hit-call score of the fitted dose curve at least 0.9, where 1 is the maximum)
# Procedure, shortened: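 Cells grown 3 days with 10 ng/ml VEGF, then exposed to compounds in VEGF medium for another 3 days. After fixation, nuclear stain and CD31 immunofluorescence imaging gave mean total tubule length against 0.1% DMSO; suramin (100 uM) inhibition control.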
# [10] = VALA_MIGHUV2_CellCount: Viability Assessment in the VALA Sciences human Umbilical Vein Endothelial Cell Migration (MIGHUV) Assay, Area of Scratch Wound after Recovery (AID 2284314; active means hit-call score of the fitted dose curve at least 0.9, where 1 is the maximum)
# Procedure, shortened: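 Scratch-wounded HUVEC monolayers received test chemical within 30 min, 6-point concentration response in triplicate, 0.1 % DMSO vehicle. After 24 h wound recovery, fixed cells were Hoechst-stained and nuclei imaged; loss of signal versus DMSO indicates reduced viability.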
# [11] = VALA_MIGHUV2_Bcatenin: VALA Sciences human Umbilical Vein Endothelial Cell Migration (MIGHUV) Assay, Nuclear Translocation of beta-Catenin after Recovery (AID 2284315; active means hit-call score of the fitted dose curve at least 0.9, where 1 is the maximum)
# Procedure, shortened: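 HUVEC (4000 cells/well) scratch-wounded, dosed within 30 min over 6 concentrations in triplicate, recovered 24 h. After fixation, Hoechst and anti-beta-catenin immunofluorescence imaged for nuclear CTNB. Gain of signal versus 0.1% DMSO.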
# [12] = VALA_MIGHUV2_WoundArea: VALA Sciences human Umbilical Vein Endothelial Cell Migration (MIGHUV) Assay, Area of Scratch Wound after Recovery (AID 2284316; active means hit-call score of the fitted dose curve at least 0.9, where 1 is the maximum)
# Procedure, shortened: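 HUVEC seeded at 9000 cells/well, scratched after 24 h; test chemical added within 30 min, 6-point concentration response in triplicate (0.1% DMSO vehicle). After 24 h wound recovery, cells fixed and Hoechst-stained nuclei in wound area imaged; Cytochalasin D reference control.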
# [13] = VALA_TUBHUV_Antagonist_TubuleLength: VALA Sciences human Umbilical Vein Endothelial Tubule Formation (TUBHUV) Antagonism Assay (AID 2284325; active means hit-call score of the fitted dose curve at least 0.9, where 1 is the maximum)
# Procedure, shortened: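 HUVEC–HDF co-culture (1:3) pre-grown 3 days with 10 ng/ml VEGF, then 3 days with compound plus VEGF. Fixed, nuclear and CD31 stained; total tubule length by imaging versus 0.1% DMSO; suramin 100 uM positive control.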
# [14] = VALA_MIGHUV1_ScratchOnly_CellCount: Viability Assessment in the VALA Sciences human Umbilical Vein Endothelial Cell Migration (MIGHUV) Assay, Scratch Wound Inhibited Recovery (AID 2284327; active means hit-call score of the fitted dose curve at least 0.9, where 1 is the maximum)
# Procedure, shortened: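 HUVEC scratched after 24 h culture, chemical added within 30 min at 6 concentrations in triplicate (0.1% DMSO vehicle). After 24 h recovery, fixed cells were counted by Hoechst nuclear imaging in the wound area.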
# [15] = IUF_NPC2-5_cytotoxicity_120hr: Cytotoxicity Assessment at 120 hours in the Leibniz Research Institute for Environmental Medicine (IUF) Neural Progenitor Cell Migration and Differentiation Assay (NPC2-5) (AID 2284307; active means hit-call score of the fitted dose curve at least 0.9, where 1 is the maximum)
# Procedure, shortened: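 Human fetal neural progenitor spheres (0.3 mm, GW 16-19 cortex) were plated on poly-D-lysine/laminin in N2 differentiation medium and exposed for 120 h, with half-medium refresh at day 3. LDH release into supernatant was read by resorufin fluorescence.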
# [16] = IUF_NPC2-5_cell_number_120hr: Cell Number Assessment at 120 hours in the Leibniz Research Institute for Environmental Medicine (IUF) Neural Progenitor Cell Migration and Differentiation Assay (NPC2-5) (AID 2284308);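 further: count of Hoechst-stained nuclei in migration zone around plated human neural progenitor spheres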
# Procedure, shortened: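 Primary human fetal neural progenitor spheres (GW 16-19, 0.3 mm) plated on poly-D-lysine/laminin in N2 differentiation medium, exposed from day 0 for 120 h with half-medium refresh at day 3; Hoechst-positive nuclei counted in migration area versus DMSO control.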
# [17] = IUF_NPC2-5_viability_120hr: Viability Assessment at 120 hours in the Leibniz Research Institute for Environmental Medicine (IUF) Neural Progenitor Cell Migration and Differentiation Assay (NPC2-5) (AID 2284312)
# Procedure, shortened: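 Human fetal neural progenitor spheres (0.3 mm) plated on poly-D-lysine/laminin in N2 differentiation medium, exposed 120 h with half-medium refresh at day 3. Viability by alamar blue resazurin fluorescence; 7 concentrations, DMSO max 0.1%.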
# [18] = IUF_NPC1_cytotoxicity_72hr: Cytotoxicity Assessment at 72 hours in the Leibniz Research Institute for Environmental Medicine (IUF) Neural Progenitor Cell Proliferation Assay (NPC1) (AID 2284332; active means hit-call score of the fitted dose curve at least 0.9, where 1 is the maximum;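 further: rising LDH signal means more cytotoxicity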)
# Procedure, shortened: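 Spheres of primary human neural progenitors are plated one per well on day 0 in growth-factor medium and dosed at once. After three days at 37C, supernatant LDH is measured fluorimetrically via resazurin reduction.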
structure (smiles),measurement,setting,value
O=C1CCC(N2C(=O)c3ccccc3C2=O)C(=O)N1 (stereo not drawn),outcome,[1],inactive
same,outcome,[2],inactive
same,outcome,[3],inactive
Nc1nc2ncc(CNc3ccc(C(=O)N[C@@H](CCC(=O)O)C(=O)O)cc3)nc2c(=O)[nH]1,outcome,[3],inactive
CCC(C)(C)C(=O)O[C@H]1C[C@@H](C)C=C2C=C[C@H](C)[C@H](CC[C@@H]3C[C@@H](O)CC(=O)O3)[C@H]21,outcome,[4],inactive
same,outcome,[5],inactive
same,outcome,SRD5A2 (gene 6716),inactive
C[C@](N)(Cc1ccc(O)c(O)c1)C(=O)O,outcome,[2],inactive
same,outcome,[3],inactive
CCOc1cccc(-n2cc(C(=O)N3CCN(c4cc(C(=O)O)c5ccccc5c4)CC3)nc2-c2ccc(C)cc2)c1,AC50,IYD (gene 389434),116 µM (active)
Cn1c(=O)c2c(ncn2C)n(C)c1=O,outcome,[3],inactive
O=C(O)c1cc(N=Nc2ccc(S(=O)(=O)Nc3ccccn3)cc2)ccc1O,outcome,[4],inactive
same,outcome,[5],inactive
same,AC50,SRD5A2 (gene 6716),58.5 µM (active)
same,outcome,[2],inactive
same,outcome,[3],inactive
CC[C@H]1OC(=O)[C@H](C)[C@@H](O[C@H]2C[C@@](C)(OC)[C@@H](O)[C@H](C)O2)[C@H](C)[C@@H](O[C@@H]2O[C@H](C)C[C@H](N(C)C)[C@H]2O)[C@](C)(O)C[C@@H](C)C(=O)[C@H](C)[C@@H](O)[C@]1(C)O,outcome,[6],inactive
same,outcome,[4],inactive
same,outcome,[5],inactive
same,outcome,SRD5A2 (gene 6716),inactive
NC(=O)NO,outcome,[1],inactive
same,outcome,[2],inactive
same,AC50,[3],64.7 µM (active)
Nc1ccc(Nc2ccccc2)cc1,AC50,[4],28.3 µM (active)
same,AC50,[5],31.5 µM (active)
CN(C)c1ccc(N=NS(=O)(=O)O)cc1,AC50,IYD (gene 389434),47.9 µM (active)
same,outcome,[4],inactive
same,outcome,[5],inactive
same,AC50,SRD5A2 (gene 6716),64.2 µM (active)
CC(C)c1cccc(C(C)C)c1N1C(=O)c2ccc(O)cc2C1=O,outcome,[7],inactive
same,outcome,[8],inactive
same,AC50,[9],10.3 µM (active) and 72.7 µM (active)
same,AC50,[10],85.8 µM (active)
same,AC50,[11],17.4 µM (active) and 53.1 µM (active)
same,AC50,[12],17.8 µM (active) and 74 µM (active)
same,AC50,[13],10.7 µM (active) and 50 µM (active)
same,AC50,[14],11.7 µM (active)
CC[C@H](C)C(=O)O[C@H]1C[C@@H](C)C=C2C=C[C@H](C)[C@H](CC[C@@H]3C[C@@H](O)CC(=O)O3)[C@H]21,AC50,[2],37.6 µM (active)
same,AC50,[3],2.83 µM (active)
O=C(OC[C@H]1O[C@@H](OC(=O)c2cc(O)c(O)c(OC(=O)c3cc(O)c(O)c(O)c3)c2)[C@H](OC(=O)c2cc(O)c(O)c(OC(=O)c3cc(O)c(O)c(O)c3)c2)[C@@H](OC(=O)c2cc(O)c(O)c(OC(=O)c3cc(O)c(O)c(O)c3)c2)[C@@H]1OC(=O)c1cc(O)c(O)c(OC(=O)c2cc(O)c(O)c(O)c2)c1)c1cc(O)c(O)c(OC(=O)c2cc(O)c(O)c(O)c2)c1,AC50,IYD (gene 389434),13.3 µM (active)
same,outcome,[4],inactive
same,outcome,[5],inactive
same,outcome,SRD5A2 (gene 6716),inactive
CCCCCCc1ccc(O)cc1O,outcome,[1],inactive
O=P(OC(CCl)CCl)(OC(CCl)CCl)OC(CCl)CCl,outcome,[15],inactive
same,outcome,[16],inactive
same,outcome,[17],inactive
same,outcome,[9],inactive
same,outcome,[6],inactive
same,outcome,[18],inactive
CCOC(=O)c1ccc(C2CCC(NC[C@H](O)COc3ccc(O)c(NS(C)(=O)=O)c3)CC2)cc1 (stereo partly drawn),AC50,[4],62.7 µM (active)
same,AC50,[5],50 µM (active)
same,AC50,SRD5A2 (gene 6716),79.2 µM (active)
